# In publication PMC7862700, “An all-to-all approach to the identification of sequence-specific readers for epigenetic DNA modifications on cytosine”:
# Experiments:
# Assay in all cases: DAPPL (digital affinity profiling via proximity ligation, sequencing); 10 mM Tris-HCl pH 7.5, 50 mM NaCl, 1 mM DTT, 4% glycerol, room temperature, 30 min; GST-TFs on glutathione beads, 16-mer random dsDNA library, 0.1% formaldehyde crosslink after washing; high values mean tight binding
# [1] = target: T1, FLI1 (Homo sapiens, UniProt Q01543 1-452); settings: protein: recombinant; tags: N-terminal GST; dsDNA, one strand shown
# T1 sequence: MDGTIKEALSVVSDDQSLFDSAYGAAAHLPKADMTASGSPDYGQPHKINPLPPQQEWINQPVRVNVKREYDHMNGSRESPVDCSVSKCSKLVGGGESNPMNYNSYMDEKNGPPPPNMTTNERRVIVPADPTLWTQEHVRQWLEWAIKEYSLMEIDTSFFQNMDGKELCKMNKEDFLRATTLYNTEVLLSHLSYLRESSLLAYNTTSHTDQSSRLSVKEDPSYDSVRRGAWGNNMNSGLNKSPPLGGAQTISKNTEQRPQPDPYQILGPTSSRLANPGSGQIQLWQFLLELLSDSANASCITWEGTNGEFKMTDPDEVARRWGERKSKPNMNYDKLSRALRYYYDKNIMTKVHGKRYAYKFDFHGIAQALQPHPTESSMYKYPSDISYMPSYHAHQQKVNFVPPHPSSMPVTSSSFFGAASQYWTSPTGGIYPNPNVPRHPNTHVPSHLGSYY
# In short: (§1)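 Beads coated with glutathione captured GST-fused human transcription factors that had been expressed in yeast, and the factors were then given DNA barcodes and pooled with a tag-only sample. The pools were incubated with 200 nmole of a random double-stranded 16-mer DNA library in Tris/NaCl/DTT/glycerol buffer for 30 min at room temperature, washed, crosslinked with 0.1% formaldehyde and proximity-ligated with BsaI/T4 ligase at 37 °C for 1 h. PCR amplification and Illumina NextSeq500 sequencing came last. Binding signal is each hexamer's read frequency for a factor divided by its frequency for the tag-only sample.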
# [2] = target: T2, ELK1 (Homo sapiens, UniProt P19419 1-428); settings: protein: recombinant; tags: N-terminal GST; dsDNA, one strand shown
# T2 sequence: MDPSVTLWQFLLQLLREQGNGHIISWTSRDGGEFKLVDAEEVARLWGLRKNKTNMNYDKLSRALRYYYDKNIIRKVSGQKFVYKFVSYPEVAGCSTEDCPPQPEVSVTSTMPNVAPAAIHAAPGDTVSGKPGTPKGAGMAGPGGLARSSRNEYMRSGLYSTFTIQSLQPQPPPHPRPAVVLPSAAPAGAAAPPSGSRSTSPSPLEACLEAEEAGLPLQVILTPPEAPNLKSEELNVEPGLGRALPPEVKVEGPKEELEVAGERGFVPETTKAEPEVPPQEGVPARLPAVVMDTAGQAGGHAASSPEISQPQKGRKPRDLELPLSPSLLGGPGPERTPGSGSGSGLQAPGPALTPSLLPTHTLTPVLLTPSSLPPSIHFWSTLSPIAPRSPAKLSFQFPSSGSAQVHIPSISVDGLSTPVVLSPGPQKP
# In short: as §1
# [3] = target: T3, GABPA (Homo sapiens, UniProt Q06546 1-454); settings: protein: recombinant; tags: N-terminal GST; dsDNA, one strand shown
# T3 sequence: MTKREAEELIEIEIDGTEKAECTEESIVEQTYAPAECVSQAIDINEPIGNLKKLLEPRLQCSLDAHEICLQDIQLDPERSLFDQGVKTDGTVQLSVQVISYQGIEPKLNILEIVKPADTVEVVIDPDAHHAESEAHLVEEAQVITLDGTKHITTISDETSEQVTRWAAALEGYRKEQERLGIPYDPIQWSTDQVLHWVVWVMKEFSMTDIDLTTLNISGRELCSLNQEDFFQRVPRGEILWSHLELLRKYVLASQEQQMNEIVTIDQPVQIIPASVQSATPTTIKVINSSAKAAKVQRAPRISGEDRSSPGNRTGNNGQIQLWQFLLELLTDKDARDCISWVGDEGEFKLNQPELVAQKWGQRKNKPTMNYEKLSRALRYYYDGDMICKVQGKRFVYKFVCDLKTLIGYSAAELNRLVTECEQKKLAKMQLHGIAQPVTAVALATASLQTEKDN
# In short: as §1
# [4] = target: T4, ERG (Homo sapiens, UniProt P11308 1-479); settings: protein: recombinant; tags: N-terminal GST; dsDNA, one strand shown
# T4 sequence: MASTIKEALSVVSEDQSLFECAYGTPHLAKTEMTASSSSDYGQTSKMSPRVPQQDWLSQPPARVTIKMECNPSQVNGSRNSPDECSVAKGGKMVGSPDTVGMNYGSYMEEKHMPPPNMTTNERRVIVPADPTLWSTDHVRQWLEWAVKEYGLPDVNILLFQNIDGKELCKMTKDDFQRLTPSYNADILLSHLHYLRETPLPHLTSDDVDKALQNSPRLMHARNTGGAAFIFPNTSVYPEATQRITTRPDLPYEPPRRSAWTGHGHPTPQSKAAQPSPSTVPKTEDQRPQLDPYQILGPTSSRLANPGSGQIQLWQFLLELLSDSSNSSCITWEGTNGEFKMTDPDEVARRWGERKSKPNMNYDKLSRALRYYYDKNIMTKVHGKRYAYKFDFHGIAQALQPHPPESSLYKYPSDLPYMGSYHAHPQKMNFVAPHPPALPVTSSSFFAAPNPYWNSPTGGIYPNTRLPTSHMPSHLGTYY
# In short: as §1
# [5] = target: ELF1 (Homo sapiens, UniProt P32519 1-619); settings: protein: recombinant; tags: N-terminal GST; dsDNA, one strand shown
# ELF1, sequence (P32519 whole entry): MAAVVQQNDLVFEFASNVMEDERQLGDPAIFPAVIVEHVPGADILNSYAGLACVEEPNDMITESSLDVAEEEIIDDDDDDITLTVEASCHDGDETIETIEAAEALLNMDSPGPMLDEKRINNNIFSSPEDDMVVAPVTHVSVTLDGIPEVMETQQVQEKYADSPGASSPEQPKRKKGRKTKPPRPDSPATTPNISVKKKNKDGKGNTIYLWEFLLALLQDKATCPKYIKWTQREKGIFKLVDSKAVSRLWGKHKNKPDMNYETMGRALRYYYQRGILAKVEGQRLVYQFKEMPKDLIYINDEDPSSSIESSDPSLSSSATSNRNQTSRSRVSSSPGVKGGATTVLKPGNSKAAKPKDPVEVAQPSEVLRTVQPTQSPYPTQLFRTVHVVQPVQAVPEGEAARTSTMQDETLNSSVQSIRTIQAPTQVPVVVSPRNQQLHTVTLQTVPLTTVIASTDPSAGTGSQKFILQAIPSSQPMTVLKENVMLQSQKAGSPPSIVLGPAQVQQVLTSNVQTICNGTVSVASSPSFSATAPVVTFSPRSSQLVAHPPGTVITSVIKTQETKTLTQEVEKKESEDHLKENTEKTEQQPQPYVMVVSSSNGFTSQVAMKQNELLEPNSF
# In short: as §1
# [6] = target: T5, EHF (Homo sapiens, UniProt Q9NZC4 1-300); settings: protein: recombinant; tags: N-terminal GST; dsDNA, one strand shown
# T5 sequence: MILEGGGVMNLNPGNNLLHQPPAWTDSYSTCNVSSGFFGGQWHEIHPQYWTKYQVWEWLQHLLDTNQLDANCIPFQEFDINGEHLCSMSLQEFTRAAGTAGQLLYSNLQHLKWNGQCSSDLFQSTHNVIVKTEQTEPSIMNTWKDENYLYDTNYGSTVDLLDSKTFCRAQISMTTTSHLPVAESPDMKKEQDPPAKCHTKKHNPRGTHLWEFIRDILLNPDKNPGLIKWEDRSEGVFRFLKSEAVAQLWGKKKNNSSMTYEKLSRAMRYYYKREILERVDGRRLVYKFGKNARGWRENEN
# In short: as §1
# [7] = target: SPI1 (Homo sapiens, UniProt P17947 1-270); settings: protein: recombinant; tags: N-terminal GST; dsDNA, one strand shown
# In short: as §1
# [8] = target: SPIB (Homo sapiens, UniProt Q01892 1-262); settings: protein: recombinant; tags: N-terminal GST; dsDNA, one strand shown
# SPIB, sequence (Q01892 whole entry): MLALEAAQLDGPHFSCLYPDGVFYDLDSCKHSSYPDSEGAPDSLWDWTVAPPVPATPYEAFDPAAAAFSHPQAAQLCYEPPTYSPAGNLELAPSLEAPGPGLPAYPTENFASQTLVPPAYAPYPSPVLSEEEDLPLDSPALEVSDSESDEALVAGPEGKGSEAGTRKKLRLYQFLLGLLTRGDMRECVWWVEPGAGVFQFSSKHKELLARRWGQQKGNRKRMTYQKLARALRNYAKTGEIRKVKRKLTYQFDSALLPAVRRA
# In short: as §1
# [9] = target: T6, ELK3 (Homo sapiens, UniProt P41970 1-407); settings: protein: recombinant; tags: N-terminal GST; dsDNA, one strand shown
# T6 sequence: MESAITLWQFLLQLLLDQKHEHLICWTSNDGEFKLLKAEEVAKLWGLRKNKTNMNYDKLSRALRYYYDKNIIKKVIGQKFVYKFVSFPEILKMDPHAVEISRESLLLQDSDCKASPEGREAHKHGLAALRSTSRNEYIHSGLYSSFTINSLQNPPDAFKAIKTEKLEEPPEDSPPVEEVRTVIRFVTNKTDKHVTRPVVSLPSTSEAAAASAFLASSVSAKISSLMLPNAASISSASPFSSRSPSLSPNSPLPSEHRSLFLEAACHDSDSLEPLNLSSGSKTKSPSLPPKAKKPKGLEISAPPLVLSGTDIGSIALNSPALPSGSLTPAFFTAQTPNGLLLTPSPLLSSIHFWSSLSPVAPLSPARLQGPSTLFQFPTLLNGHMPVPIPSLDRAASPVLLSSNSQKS
# In short: as §1
# [10] = target: T7, FEV (Homo sapiens, UniProt Q99581 1-238); settings: protein: recombinant; tags: N-terminal GST; dsDNA, one strand shown
# T7 sequence: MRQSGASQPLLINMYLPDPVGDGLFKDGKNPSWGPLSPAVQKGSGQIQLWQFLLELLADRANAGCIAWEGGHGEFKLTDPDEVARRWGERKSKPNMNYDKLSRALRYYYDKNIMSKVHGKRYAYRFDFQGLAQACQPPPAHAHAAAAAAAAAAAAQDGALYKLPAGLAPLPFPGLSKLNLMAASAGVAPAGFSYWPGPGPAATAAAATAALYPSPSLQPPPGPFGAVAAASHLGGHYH
# In short: as §1
# [11] = target: ETV5 (Homo sapiens, UniProt P41161 1-510); settings: protein: recombinant; tags: N-terminal GST; dsDNA, one strand shown
# ETV5, sequence (P41161 whole entry): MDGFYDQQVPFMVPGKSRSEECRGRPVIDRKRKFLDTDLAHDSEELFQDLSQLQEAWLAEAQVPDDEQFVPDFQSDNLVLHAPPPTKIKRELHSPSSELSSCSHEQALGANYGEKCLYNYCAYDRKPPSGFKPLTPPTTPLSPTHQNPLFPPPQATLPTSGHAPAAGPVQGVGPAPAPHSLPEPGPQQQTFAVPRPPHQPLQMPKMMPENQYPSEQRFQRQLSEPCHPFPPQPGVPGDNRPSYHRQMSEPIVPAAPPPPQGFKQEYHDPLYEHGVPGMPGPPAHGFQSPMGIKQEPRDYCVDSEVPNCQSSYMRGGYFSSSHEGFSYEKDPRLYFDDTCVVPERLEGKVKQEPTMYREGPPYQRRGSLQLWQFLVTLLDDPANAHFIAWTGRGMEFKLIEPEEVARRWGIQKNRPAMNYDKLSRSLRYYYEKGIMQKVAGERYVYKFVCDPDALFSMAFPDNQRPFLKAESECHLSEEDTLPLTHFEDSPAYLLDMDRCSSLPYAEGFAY
# In short: as §1
# [12] = target: HSF1 (Homo sapiens, UniProt Q00613 1-529); settings: protein: recombinant; tags: N-terminal GST; chain copies: 3; dsDNA, one strand shown
# HSF1, sequence (Q00613 whole entry): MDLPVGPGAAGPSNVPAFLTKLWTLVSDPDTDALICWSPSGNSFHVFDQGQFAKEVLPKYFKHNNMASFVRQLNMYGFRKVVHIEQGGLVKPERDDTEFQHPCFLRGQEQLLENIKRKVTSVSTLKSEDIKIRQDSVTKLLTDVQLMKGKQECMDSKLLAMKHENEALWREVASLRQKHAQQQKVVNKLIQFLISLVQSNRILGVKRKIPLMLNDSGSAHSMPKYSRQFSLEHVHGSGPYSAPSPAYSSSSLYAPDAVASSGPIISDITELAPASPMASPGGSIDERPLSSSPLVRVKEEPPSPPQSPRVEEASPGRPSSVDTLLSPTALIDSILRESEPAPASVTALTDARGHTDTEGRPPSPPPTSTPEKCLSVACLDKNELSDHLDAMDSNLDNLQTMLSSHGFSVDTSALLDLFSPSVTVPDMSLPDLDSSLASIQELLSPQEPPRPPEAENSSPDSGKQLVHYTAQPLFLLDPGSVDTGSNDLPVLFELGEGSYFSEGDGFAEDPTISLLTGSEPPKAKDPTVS
# In short: as §1
# [13] = target: T8, SPIC (Homo sapiens, UniProt Q8N5J4 1-248); settings: protein: recombinant; tags: N-terminal GST; dsDNA, one strand shown
# T8 sequence: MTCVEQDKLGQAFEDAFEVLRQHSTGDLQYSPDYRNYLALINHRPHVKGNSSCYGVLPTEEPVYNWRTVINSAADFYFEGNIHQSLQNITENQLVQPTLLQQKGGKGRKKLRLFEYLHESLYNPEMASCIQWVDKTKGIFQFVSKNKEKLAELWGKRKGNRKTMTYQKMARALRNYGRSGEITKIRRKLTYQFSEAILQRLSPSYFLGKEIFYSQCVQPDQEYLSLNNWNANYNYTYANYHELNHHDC
# In short: as §1
# [14] = target: ELF4 (Homo sapiens, UniProt Q99607 1-663); settings: protein: recombinant; tags: N-terminal GST; dsDNA, one strand shown
# ELF4, sequence (Q99607 whole entry): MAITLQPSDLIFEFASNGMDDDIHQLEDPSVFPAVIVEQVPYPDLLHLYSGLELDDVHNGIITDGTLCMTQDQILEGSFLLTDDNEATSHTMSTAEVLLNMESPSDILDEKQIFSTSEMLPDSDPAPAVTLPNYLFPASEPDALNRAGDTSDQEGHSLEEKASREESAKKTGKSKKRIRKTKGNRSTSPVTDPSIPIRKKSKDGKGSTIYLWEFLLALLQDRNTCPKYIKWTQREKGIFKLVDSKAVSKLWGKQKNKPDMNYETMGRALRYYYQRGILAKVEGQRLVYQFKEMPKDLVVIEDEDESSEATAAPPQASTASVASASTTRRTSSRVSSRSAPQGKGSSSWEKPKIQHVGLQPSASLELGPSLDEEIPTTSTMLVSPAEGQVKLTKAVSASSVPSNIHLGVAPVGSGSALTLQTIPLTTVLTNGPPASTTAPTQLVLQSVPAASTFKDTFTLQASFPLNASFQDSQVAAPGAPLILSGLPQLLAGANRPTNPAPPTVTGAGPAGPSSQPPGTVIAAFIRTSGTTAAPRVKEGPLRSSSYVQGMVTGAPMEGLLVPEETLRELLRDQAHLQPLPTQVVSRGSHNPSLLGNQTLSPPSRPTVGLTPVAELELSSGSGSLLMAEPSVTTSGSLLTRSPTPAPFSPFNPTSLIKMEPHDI
# In short: as §1
# [15] = target: T9, ELK4 (Homo sapiens, UniProt P28324-2 1-405); settings: protein: recombinant; tags: N-terminal GST; dsDNA, one strand shown
# T9 sequence: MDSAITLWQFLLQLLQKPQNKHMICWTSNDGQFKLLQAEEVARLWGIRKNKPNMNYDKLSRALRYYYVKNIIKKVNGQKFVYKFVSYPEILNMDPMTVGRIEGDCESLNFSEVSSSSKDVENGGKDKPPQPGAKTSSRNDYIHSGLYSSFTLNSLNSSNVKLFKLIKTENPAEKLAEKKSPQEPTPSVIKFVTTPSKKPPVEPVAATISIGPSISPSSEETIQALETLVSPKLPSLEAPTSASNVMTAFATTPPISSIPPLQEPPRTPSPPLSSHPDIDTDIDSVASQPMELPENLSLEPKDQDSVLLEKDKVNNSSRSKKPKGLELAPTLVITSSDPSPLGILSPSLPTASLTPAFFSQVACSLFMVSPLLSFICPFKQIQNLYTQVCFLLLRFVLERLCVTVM
# In short: as §1
# [16] = target: T10, ETV2 (Homo sapiens, UniProt O00321 1-342); settings: protein: recombinant; tags: N-terminal GST; dsDNA, one strand shown
# T10 sequence: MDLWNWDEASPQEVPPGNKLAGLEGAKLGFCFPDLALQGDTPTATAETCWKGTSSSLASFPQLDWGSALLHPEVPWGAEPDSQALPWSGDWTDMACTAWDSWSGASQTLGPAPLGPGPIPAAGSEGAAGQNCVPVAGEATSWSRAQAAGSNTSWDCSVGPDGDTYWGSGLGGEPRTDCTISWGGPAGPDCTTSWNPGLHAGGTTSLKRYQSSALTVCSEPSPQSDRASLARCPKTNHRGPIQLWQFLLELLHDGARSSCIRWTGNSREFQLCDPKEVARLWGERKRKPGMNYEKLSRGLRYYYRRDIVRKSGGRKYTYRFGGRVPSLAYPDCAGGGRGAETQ
# In short: as §1
# [17] = target: T11, ELF3 (Homo sapiens, UniProt P78545 1-371); settings: protein: recombinant; tags: N-terminal GST; dsDNA, one strand shown
# T11 sequence: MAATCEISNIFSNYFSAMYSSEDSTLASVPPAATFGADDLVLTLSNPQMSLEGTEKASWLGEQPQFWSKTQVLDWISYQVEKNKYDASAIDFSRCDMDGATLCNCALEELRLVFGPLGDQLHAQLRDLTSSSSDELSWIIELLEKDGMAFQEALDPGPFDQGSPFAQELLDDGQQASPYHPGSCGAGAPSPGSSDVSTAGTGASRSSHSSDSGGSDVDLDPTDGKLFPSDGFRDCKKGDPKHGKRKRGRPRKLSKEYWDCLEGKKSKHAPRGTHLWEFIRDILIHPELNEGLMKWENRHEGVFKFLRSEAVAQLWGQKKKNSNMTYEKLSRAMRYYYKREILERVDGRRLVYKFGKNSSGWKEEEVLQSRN
# In short: as §1
# [18] = target: CRX (Homo sapiens, UniProt O43186 1-299); settings: protein: recombinant; tags: N-terminal GST; dsDNA, one strand shown
# CRX, sequence (O43186 whole entry): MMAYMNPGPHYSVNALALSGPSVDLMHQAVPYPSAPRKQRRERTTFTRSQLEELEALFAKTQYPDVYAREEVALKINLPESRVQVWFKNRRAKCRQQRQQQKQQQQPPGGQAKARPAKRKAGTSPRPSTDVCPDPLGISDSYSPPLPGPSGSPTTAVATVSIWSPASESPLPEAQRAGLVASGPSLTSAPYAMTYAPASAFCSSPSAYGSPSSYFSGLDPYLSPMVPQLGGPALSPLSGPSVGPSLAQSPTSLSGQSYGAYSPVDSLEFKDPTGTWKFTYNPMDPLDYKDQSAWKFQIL
# In short: as §1
# [19] = target: ETV1 (Homo sapiens, UniProt P50549 1-477); settings: protein: recombinant; tags: N-terminal GST; dsDNA, one strand shown
# ETV1, sequence (P50549 whole entry): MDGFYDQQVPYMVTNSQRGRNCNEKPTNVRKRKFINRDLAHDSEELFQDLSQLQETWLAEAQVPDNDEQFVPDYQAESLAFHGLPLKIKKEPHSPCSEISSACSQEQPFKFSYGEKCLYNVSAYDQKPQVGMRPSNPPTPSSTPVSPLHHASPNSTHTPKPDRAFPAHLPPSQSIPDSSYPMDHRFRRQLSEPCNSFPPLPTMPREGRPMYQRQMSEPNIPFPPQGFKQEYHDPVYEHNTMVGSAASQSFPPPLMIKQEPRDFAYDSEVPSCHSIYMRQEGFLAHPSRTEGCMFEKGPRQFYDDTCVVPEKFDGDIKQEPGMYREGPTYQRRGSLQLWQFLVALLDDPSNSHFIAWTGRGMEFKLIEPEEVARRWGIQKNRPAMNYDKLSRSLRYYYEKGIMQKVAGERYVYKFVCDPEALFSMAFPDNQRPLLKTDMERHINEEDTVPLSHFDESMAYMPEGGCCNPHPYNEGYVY
# In short: as §1
sequence,measurement,setting,value
TCAACT,binding signal,[1],"1.31 fold enrichment (6-mer frequency, TF over GST control)"
same,binding signal,[2],"1.31 fold enrichment (6-mer frequency, TF over GST control)"
same,binding signal,[3],"1.34 fold enrichment (6-mer frequency, TF over GST control)"
same,binding signal,[4],"1.31 fold enrichment (6-mer frequency, TF over GST control)"
same,binding signal,[5],"1.31 fold enrichment (6-mer frequency, TF over GST control)"
same,binding signal,[6],"1.35 fold enrichment (6-mer frequency, TF over GST control)"
same,binding signal,[7],"1.36 fold enrichment (6-mer frequency, TF over GST control)"
same,binding signal,[8],"1.3 fold enrichment (6-mer frequency, TF over GST control)"
same,binding signal,[9],"1.22 fold enrichment (6-mer frequency, TF over GST control)"
same,binding signal,[10],"1.36 fold enrichment (6-mer frequency, TF over GST control)"
same,binding signal,[11],"1.26 fold enrichment (6-mer frequency, TF over GST control)"
same,binding signal,[12],"1.2 fold enrichment (6-mer frequency, TF over GST control)"
same,binding signal,[13],"1.32 fold enrichment (6-mer frequency, TF over GST control)"
same,binding signal,[14],"1.27 fold enrichment (6-mer frequency, TF over GST control)"
same,binding signal,[15],"1.36 fold enrichment (6-mer frequency, TF over GST control)"
same,binding signal,[16],"1.41 fold enrichment (6-mer frequency, TF over GST control)"
same,binding signal,[17],"1.37 fold enrichment (6-mer frequency, TF over GST control)"
same,binding signal,[18],"1.34 fold enrichment (6-mer frequency, TF over GST control)"
same,binding signal,[19],"1.26 fold enrichment (6-mer frequency, TF over GST control)"
